PubChem BioAssay AID2783 (National Center for Advancing Translational Sciences (NCATS), 2010)
Records with an inconclusive call do not appear. Calls of active or inactive are those of the source. The call rests on the fitted dose curve; in most records, active means well fitted inhibition curve with a large enough effect in the polarisation, with a control signal flat (not every such curve was filed as active); inconclusive means small, poorly fitted or top-dose-only effect, or effect the other way, or a change in a side signal; inactive means no such curve, though single readings can be large or run the other way; the % refers to the polarisation.

These molecules were tested against Menin (Homo sapiens) (UniProt O00255) (assay: Confirmation of Inhibitors Targeting the Menin-MLL Interaction in MLL Related Leukemias: Competition With Fluorescein Labeled MLL-derived Peptide). Conditions: Fluorescence polarization, fluorescein-MLL peptide displacement from menin; series mostly up to 100 µM.
Menin (Homo sapiens), sequence (O00255 whole entry, looked up): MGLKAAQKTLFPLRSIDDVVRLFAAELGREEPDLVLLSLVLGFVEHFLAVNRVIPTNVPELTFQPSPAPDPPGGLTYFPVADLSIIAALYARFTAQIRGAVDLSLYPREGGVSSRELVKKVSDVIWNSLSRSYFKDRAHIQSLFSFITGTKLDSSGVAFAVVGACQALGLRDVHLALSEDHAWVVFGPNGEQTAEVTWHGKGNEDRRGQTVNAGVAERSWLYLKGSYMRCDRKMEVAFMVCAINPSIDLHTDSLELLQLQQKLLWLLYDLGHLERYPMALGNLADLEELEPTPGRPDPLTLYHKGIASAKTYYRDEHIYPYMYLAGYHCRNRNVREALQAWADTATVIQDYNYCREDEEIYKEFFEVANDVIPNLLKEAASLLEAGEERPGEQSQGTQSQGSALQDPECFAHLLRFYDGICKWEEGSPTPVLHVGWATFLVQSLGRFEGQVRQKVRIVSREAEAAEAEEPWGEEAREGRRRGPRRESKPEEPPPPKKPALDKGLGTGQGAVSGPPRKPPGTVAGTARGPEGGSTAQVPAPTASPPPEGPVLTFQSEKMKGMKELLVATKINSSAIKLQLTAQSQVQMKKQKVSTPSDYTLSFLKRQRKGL

outcome, inactive:
C=C(C)CNC(=S)Nc1cccc2cnccc12
COc1cc(O)c(C(=O)c2ccccc2)cc1O
CCN(CCn1cccn1)Cc1ccccc1OCC(O)CN1CCc2ccccc2C1 (centres undefined)
CCOc1cc(C(c2c(C)[nH][nH]c2=O)c2c(C)[nH][nH]c2=O)cc(Br)c1OC
Cc1cccc(Nc2nnc(SCC(=O)NC(=O)Nc3ccc4c(c3)OCCO4)s2)c1
COC1=C(Nc2ccccc2)C(=O)c2ccccc2C1=O
COc1ccc(OC)c(C(c2c(C)[nH][nH]c2=O)c2c(C)[nH][nH]c2=O)c1
O=S(=O)(NCCc1c[nH]c2ccccc12)c1ccccc1
COc1cnc(-c2ccccn2)nc1N(C)c1ccccc1
N#CC1=C(N)OC2=C(C(=O)CC(c3ccco3)C2)C1c1ccc(OCc2c(F)cccc2Cl)cc1 (centres undefined)
COCCNC(=O)C(OC(=O)c1nsc(Cl)c1Cl)C(C)C (centres undefined)
CCCn1c(C2CCCN2c2nc(C)cs2)nc2cc(Cl)c(Cl)cc21 (centres undefined)
O=C(Nc1cc(Br)ccc1O)c1cc(-c2ccccc2)on1
O=C1C(Cl)=C(NC(=O)c2ccccc2)C(=O)C(Cl)=C1NC(=O)c1ccccc1
COc1ccc(C2Nc3ccc4ccccc4c3-c3c2c(=O)oc2ccccc32)cc1 (centres undefined)
CC(c1ccncn1)N(C)Cc1nc(-c2ccc(C(F)(F)F)cc2)no1 (centres undefined)
CCCCn1c(SCC(=O)NCc2ccc(OC)c(C(=O)O)c2)nc2cc(S(N)(=O)=O)ccc21
Cc1cc2c(c(=O)n1Cc1ccccc1)C1O[C@](c3ccsc3)(Cc3cc(C#N)ccc31)O2
O=C(Nc1nnc(-c2ccccc2SCc2ccccc2)s1)Nc1ccccc1F
COc1ccc(CCNCc2cc(C)n(-c3ccc(OC)cc3)c2C)cc1
CN(C)CCc1c[nH]c2ccc(CC3COC(=O)N3)cc12 (centres undefined)
Cc1nc(C)c(-c2ccc(SCc3ccccc3F)nn2)s1
O=C(CCN1CCN(c2ccc([N+](=O)[O-])cc2)CC1)c1ccc(Cl)cc1
COc1ccc(N(C(=O)c2ccncc2)S(=O)(=O)c2ccc(Cl)cc2)cc1
CC1CCCCN1S(=O)(=O)c1ccc(C(=O)Nc2ccccc2-c2nc3ccccc3[nH]2)cc1 (centres undefined)
CCOc1ccc2c(c1)C(NC(C)=O)C(=O)N2CCN1CCOCC1 (centres undefined)
O=C(Nc1ccc2ccccc2c1)c1cn(-c2ccccc2)nc1-c1cccs1
O=C(O)c1cc(S(=O)(=O)O)cc(Nc2c3ccccc3nc3ccccc23)c1O
Cc1ccc(NS(=O)(=O)c2csc(C(N)=O)c2)cc1C
COc1ccc(CN2CCN(C(C)C(=O)N(C)Cc3cccc(F)c3)CC2)cc1OC (centres undefined)
COC(=O)C1[C@H]2SC(C)(C)C(C(=O)OC)N2C(=O)N1Cc1nc2ccccc2s1 (some centres undefined)
COc1cc(OC)cc(C(=O)N/N=C/c2ccc(OC)c(COc3ccc4ccccc4c3)c2)c1
CN(C)CCCOc1ccc2c(c1)Sc1ccccc1CC2=O
O=C(NC1CCN(c2ncccn2)CC1)c1c(F)cccc1F
